In PubChem BioAssay:
Activity calls are given as the source filed them.

What was measured:
[1] = tested on: PRMT1 (protein arginine N-methyltransferase 1); assay: PRMT1 binders on small-molecule microarrays, primary screen, biochemical, small-molecule microarray, 635 nm fluorescence (AID 1088); conditions: small-molecule microarray binding, higher = more signal;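 further: binding of Prmt1 protein to compounds spotted on small-molecule microarray slides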
[2] = yeast growth modulation, basal conditions, primary screen, YJM789 clinical isolate, OD600, 24 h (AID 1089);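 further: growth of clinical yeast isolate S. cerevisiae YJM 789 seeded 1000 cells per well; test concentration not given here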; conditions: S. cerevisiae YJM789 growth, higher = more signal, called active from +8 up or from −8 down
[3] = fission yeast growth modulation, primary screen, strain 972, OD600, 24 h, no modulator (AID 1090);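 further: basal condition with compound alone and no growth modifier present; test concentration not given here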; conditions: S. pombe 972 growth, higher = more signal, called active from +8 up or from −8 down
[4] = S. cerevisiae growth modulation with rapamycin, primary screen, strain BY4716, OD600, 96 h (AID 1091); conditions: higher = more signal, called active from +8 up or from −8 down; further: test concentration not given here
[5] = target: Torsin-1A-interacting protein 2 (Homo sapiens) (UniProt Q8NFQ8); assay: LULL1 binders on small-molecule microarray, primary screen, cell lysate, human LULL1 lysate, 635/667 nm fluorescence (AID 1092); conditions: hLULL1 lysate binding, 635 nm fluorescence, higher = more signal;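 further: probe is lysate of COS7 cells overexpressing human LULL1; score merges per-feature 667 nm fluorescence with signal-to-noise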
[6] = E. coli growth modulation, two-sided OD650, primary screen, E. coli filamentation project, strain DRC41, 24 h (AID 1093); conditions: OD650, 24 h, higher = more signal, called active from +8 up or from −8 down;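 further: MC1000 strain lacking acrAB efflux and sulA so SOS filamentation is blocked; test concentration not given here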
[7] = small-molecule microarray binders of probe aLefty2, primary screen, biochemical, biotinylated probe, 635/667 nm fluorescence (AID 1094); conditions: higher = more signal;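 further: score merges spot fluorescence near 667 nm with spot signal-to-noise ratio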
[8] = tested on: Noggin (protein binding on small-molecule microarray); assay: Noggin binders on small-molecule microarray, primary screen, biochemical, 635/667 nm fluorescence (AID 1095); conditions: 635 nm fluorescence, higher = more signal;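 further: score merges 667 nm feature fluorescence with signal to noise over triplicate slides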
[9] = target: Neurogenic locus notch homolog protein 3 (Homo sapiens) (UniProt Q9UM47); assay: NOTCH3 binders on small-molecule microarray, primary screen, biochemical, 635/667 nm fluorescence (AID 1096); conditions: NOTCH3 binding, 635 nm fluorescence, higher = more signal
[10] = small-molecule microarray binders of probe aEGFR, primary screen, biochemical, biotinylated probe, 635/667 nm fluorescence (AID 1097); conditions: higher = more signal;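 further: probe is a biotinylated anti-EGFR antibody binding compounds printed on slides; score combines fluorescence near 667 nm and signal to noise of each spot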
[11] = tested on: Plasmodium falciparum Sir2 (PF13_0152, Sir2A); assay: pfSir2 binders on small-molecule microarrays, primary screen, biochemical, small-molecule microarray, 635 nm fluorescence (AID 1098); conditions: small-molecule microarray binding, fluorescence 635 nm; higher = more signal;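 further: score merges spot fluorescence intensity with its signal-to-noise ratio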
[12] = small-molecule microarray binders of probe aDKK1, primary screen, biochemical, biotinylated probe, 635/667 nm fluorescence (AID 1099); conditions: higher = more signal;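 further: score merges 667nm spot fluorescence with signal to noise across triplicate slides; reference of the scale not given here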
[13] = small-molecule microarray binders of probe aCHRDL2, primary screen, biochemical, biotinylated probe, 635/667 nm fluorescence (AID 1100); conditions: higher = more signal
[14] = splicing luciferase reporter signal modulators, primary screen, spliceosome inhibition project, cell-based, HEK293, splice +/- reporter (AID 1101); conditions: luminescence, 24 h, higher = more signal, called active from +8 up or from −8 down;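 further: HEK293 cells carrying a splicing-competent luciferase reporter gene; test concentration not given here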
[15] = target: Fibroblast growth factor 10 (Homo sapiens) (UniProt O15520); assay: FGF10 binders on small-molecule microarrays, primary screen, biochemical, small-molecule microarray, 635 nm fluorescence (AID 1102); conditions: FGF10 binding, fluorescence 635 nm, higher = more signal
[16] = tested on: glycogen synthase kinase-3 (GSK3A per assay name; protocol says GSK3B); assay: GSK3 binders on small-molecule microarrays, primary screen, biochemical, small-molecule microarray, 635 nm fluorescence, GSK3A (AID 1103); conditions: small-molecule microarray binding, fluorescence 635 nm; higher = more signal; further: the record names both GSK3A and GSK3B
[17] = target: Epidermal growth factor receptor (Homo sapiens) (UniProt P00533); assay: EGFR binders on small-molecule microarrays, primary screen, biochemical, small-molecule microarray, 635 nm fluorescence (AID 1104); conditions: EGFR binding, higher = more signal;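 further: score merges 667 nm emission intensity with spot signal to noise over triplicate slides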
[18] = target: Follistatin-related protein 3 (Homo sapiens) (UniProt O95633); assay: FSTL3 binders on small-molecule microarrays, primary screen, biochemical, small-molecule microarray, 635 nm fluorescence (AID 1105); conditions: FSTL3 binding, higher = more signal;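 further: score merges emission near 667 nm and signal to noise per printed spot across three slides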
[19] = target: Dickkopf-related protein 1 (Homo sapiens) (UniProt O94907); assay: DKK1 binders on small-molecule microarrays, primary screen, biochemical, small-molecule microarray, 635 nm fluorescence scan (AID 1106); conditions: DKK1 binding, higher = more signal;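 further: score merges emission near 667 nm with signal to noise over three replicate slides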
[20] = tested on: Inhibin beta A chain (activin A); assay: INHBA (activin A) binders on microarrays, primary screen, biochemical, small-molecule microarray, 635 nm fluorescence scan (AID 1107); conditions: small-molecule microarray binding, higher = more signal;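 further: mouse activin A protein probed at 4.33 µg/mL on printed slides; score merges bound-protein fluorescence near 667 nm with spot signal-to-noise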

Sequence of Fibroblast growth factor 10 (Homo sapiens) (O15520 whole entry, looked up): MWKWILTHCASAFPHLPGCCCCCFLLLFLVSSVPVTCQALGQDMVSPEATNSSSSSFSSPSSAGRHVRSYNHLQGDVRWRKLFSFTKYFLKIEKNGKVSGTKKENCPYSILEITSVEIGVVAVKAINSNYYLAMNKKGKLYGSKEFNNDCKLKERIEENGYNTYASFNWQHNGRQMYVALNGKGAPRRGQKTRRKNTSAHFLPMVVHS
Sequence of Neurogenic locus notch homolog protein 3 (Homo sapiens) (Q9UM47 whole entry, looked up): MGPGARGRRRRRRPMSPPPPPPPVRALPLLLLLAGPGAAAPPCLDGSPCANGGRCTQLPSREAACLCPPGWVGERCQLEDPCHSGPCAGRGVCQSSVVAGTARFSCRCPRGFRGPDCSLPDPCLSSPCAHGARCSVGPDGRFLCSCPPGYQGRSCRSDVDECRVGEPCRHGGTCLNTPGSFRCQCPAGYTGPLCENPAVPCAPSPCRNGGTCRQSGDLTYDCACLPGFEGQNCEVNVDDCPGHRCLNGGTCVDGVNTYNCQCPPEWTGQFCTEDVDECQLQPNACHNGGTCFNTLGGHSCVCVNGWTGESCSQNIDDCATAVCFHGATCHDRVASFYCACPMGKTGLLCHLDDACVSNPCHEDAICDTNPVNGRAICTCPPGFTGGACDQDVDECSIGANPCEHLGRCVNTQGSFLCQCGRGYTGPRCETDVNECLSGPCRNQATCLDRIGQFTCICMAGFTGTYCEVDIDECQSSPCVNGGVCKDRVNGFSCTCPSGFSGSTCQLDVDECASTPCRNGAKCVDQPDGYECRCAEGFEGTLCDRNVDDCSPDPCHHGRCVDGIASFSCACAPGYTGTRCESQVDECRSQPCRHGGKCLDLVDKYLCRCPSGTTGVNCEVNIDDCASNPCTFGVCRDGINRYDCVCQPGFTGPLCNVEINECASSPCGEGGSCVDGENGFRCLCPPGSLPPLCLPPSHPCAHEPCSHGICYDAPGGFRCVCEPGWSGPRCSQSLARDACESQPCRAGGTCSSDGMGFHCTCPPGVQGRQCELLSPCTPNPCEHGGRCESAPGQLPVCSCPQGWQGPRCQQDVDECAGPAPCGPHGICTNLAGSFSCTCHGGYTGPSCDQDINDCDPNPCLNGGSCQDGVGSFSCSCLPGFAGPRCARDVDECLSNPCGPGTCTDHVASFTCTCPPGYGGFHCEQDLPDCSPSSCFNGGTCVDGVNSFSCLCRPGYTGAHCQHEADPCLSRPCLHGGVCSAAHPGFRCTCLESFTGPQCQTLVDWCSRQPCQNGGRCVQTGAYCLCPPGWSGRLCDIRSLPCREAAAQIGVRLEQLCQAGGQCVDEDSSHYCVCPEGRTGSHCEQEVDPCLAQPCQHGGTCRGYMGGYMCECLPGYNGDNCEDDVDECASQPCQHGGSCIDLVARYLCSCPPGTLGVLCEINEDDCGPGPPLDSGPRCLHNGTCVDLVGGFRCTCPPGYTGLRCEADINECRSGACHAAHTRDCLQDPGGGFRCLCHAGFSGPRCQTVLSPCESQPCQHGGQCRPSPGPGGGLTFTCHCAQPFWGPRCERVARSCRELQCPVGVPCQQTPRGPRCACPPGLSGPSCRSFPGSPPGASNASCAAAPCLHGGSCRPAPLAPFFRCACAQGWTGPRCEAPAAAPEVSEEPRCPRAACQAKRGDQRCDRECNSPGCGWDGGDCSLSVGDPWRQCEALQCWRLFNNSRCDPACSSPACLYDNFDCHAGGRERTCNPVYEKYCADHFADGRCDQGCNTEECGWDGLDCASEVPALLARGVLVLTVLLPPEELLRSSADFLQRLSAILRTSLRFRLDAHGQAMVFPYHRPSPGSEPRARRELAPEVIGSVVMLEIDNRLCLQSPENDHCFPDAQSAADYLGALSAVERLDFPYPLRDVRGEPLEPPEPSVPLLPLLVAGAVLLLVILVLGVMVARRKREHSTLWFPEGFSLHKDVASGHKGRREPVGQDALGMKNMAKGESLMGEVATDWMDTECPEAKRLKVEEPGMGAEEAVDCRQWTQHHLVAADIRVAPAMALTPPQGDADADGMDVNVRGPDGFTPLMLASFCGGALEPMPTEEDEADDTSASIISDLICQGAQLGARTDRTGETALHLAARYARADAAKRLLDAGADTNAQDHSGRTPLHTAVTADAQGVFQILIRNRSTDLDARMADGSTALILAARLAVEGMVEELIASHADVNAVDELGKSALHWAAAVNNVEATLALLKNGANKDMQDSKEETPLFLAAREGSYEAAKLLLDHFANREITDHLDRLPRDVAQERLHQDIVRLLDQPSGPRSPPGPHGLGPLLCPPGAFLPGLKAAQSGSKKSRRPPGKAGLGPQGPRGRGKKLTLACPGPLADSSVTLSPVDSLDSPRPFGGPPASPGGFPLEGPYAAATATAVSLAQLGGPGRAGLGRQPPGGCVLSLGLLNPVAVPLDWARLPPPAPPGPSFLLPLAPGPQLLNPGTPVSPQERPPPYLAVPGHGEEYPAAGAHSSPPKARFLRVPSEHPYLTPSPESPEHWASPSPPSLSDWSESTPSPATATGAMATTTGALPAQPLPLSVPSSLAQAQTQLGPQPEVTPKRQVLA
Sequence of Follistatin-related protein 3 (Homo sapiens) (O95633 whole entry, looked up): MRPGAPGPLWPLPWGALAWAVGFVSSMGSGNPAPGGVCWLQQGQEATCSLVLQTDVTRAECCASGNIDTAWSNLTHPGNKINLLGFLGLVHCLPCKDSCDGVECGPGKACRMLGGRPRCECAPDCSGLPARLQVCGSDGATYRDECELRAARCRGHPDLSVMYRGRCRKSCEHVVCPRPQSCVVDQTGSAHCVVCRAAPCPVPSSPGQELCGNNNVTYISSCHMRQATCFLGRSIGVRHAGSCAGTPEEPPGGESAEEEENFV
Sequence of Torsin-1A-interacting protein 2 (Homo sapiens) (Q8NFQ8 whole entry, looked up): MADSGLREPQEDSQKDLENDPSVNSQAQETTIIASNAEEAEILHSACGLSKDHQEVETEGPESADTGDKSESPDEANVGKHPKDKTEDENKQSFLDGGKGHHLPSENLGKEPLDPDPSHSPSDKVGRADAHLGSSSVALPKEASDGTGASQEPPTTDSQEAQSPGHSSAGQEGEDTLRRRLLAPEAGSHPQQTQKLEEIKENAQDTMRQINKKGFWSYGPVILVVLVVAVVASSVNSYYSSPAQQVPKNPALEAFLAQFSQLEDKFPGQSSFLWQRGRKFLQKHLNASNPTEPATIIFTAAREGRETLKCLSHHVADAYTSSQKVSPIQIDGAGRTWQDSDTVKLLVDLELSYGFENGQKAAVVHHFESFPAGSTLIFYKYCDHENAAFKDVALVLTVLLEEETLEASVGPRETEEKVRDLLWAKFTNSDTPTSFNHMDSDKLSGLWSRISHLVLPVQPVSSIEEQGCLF
Sequence of Dickkopf-related protein 1 (Homo sapiens) (O94907 whole entry, looked up): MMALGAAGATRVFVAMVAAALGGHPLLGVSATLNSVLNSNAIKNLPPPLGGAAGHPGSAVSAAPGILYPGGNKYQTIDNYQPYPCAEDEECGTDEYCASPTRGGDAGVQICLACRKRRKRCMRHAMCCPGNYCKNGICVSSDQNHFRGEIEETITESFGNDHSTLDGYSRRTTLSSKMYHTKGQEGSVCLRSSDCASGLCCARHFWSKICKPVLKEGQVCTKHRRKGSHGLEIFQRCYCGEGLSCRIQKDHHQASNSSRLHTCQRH
Sequence of Epidermal growth factor receptor (Homo sapiens) (P00533 whole entry, looked up): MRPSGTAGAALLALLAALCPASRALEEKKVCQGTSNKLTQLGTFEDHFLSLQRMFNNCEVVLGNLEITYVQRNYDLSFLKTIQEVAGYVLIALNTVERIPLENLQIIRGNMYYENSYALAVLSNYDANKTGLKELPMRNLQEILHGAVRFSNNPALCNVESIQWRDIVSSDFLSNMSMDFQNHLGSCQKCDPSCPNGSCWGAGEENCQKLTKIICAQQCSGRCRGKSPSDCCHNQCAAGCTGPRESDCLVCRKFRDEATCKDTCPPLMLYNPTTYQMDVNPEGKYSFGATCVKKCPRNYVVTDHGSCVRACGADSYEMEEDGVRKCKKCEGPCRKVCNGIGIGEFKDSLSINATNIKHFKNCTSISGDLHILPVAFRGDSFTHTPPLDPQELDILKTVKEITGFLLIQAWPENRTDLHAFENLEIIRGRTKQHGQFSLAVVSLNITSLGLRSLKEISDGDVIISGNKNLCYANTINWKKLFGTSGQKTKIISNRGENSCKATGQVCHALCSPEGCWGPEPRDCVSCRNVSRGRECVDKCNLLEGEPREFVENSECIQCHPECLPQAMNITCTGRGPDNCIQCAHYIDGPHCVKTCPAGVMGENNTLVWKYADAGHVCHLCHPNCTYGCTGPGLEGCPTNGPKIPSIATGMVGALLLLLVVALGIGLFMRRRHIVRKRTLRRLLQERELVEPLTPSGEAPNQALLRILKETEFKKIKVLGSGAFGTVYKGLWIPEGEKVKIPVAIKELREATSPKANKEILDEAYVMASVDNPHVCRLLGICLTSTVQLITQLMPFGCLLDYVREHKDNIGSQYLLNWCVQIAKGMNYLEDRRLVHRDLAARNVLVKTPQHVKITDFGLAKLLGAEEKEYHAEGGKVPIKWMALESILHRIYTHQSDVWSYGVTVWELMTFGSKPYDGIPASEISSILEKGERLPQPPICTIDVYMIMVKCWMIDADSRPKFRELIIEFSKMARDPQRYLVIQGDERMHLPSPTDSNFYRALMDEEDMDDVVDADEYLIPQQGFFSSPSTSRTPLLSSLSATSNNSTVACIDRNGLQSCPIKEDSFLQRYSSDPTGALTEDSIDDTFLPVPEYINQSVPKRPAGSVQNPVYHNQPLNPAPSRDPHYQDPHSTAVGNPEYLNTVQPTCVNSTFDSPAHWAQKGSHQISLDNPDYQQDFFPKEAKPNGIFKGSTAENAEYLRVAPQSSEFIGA

Row | Compound | composite z-score [1] | z-score [2] | z-score [3] | z-score [4] | composite z-score [5] | z-score [6] | composite z-score [7] | composite z-score [8] | composite z-score [9] | composite z-score [10] | composite z-score [11] | composite z-score [12] | composite z-score [13] | z-score [14] | composite z-score [15] | composite z-score [16] | composite z-score [17] | composite z-score [18] | composite z-score [19] | composite z-score [20]
1 | CCCC[C@@H]1C[C@H]1[C@@H](NC(=O)c1ccco1)c1ccc(Cl)cc1 | 0.44 | 0.622 (inactive) | 0.362 (inactive) | 0.384 (inactive) | 2.89 | -0.815 (inactive) | 0.164 | -0.576 | 0.889 | 0.0271 | 0.428 | 0.807 | 1.03 | -0.659 (inactive) | 0.438 | 1.15 | -0.0272 | 0.0636 | 0.461 | 0.89
2 | O=C(NCc1ccccc1)[C@@]1(CCS(=O)(=O)c2ccccc2)N=C(c2ccc(OCCCO)cc2)O[C@H]1c1ccccc1 | 1.56 | 1.72 (inactive) | -0.129 (inactive) | 34.4 (active) | 3.56 | 0.988 (inactive) | 0.215 | 0.878 | 1.06 | 0.116 | 0.691 | 0.717 | 1.03 | 0.0308 (inactive) | 1.28 | 1.12 | -0.304 | 0.866 | -0.393 | 0.525
3 | CS(=O)(=O)CCOC(=O)C1=CC(CCCO)=CC(c2ccc(CN3CCCC3)cc2)N(Cc2cc3c(cc2Br)OCO3)C=C1C(=O)OCCS(C)(=O)=O (stereo not given) | 1.46 | 0.978 (inactive) | -5.34 (inactive) | -1.62 (inactive) | 2.5 | -0.567 (inactive) | 0.0417 | 0.334 | 1.15 | 0.101 | 1.52 | 0.525 | 0.555 | -0.9 (inactive) | 1.2 | 1.27 | 0.422 | 0.634 | 0.232 | 1.29
4 | CCCCN1CC=CC23O[C@@H]4/C=C\CCC(C)OC(=O)C4[C@H]2C(=O)N(CCCCCO)[C@@H]3C1=O (stereo not given in full) | 0.445 | -0.402 (inactive) | -0.831 (inactive) | -0.868 (inactive) | 1.72 | 0.0029 (inactive) | -0.205 | -0.976 | -0.292 | -0.227 | 0.0665 | -0.267 | 0.421 | -0.259 (inactive) | -1.28 | -0.577 | -0.762 | -0.668 | -1.41 | -0.323
5 | CC(C)(C)OC(=O)CC[C@]1(C(=O)O)N=C(c2ccc(OCCCO)cc2)O[C@H]1c1ccccc1N=[N+]=[N-] | 0.938 | 0.0071 (inactive) | 0.179 (inactive) | -0.668 (inactive) | 3 | -0.0096 (inactive) | 1.1 | 0.189 | 0.41 | 0.285 | 1.34 | 1.75 | 1.11 | 0.115 (inactive) | 0.443 | 0.581 | -0.143 | 0.4 | 0.0608 | 0.977
6 | COC(=O)[C@@]1(Cc2ccc(F)cc2)[C@H]2c3cc(C(=O)N(C)C)n(CC4CC4)c3C[C@H]2CN1C(=O)c1ccccc1 | 1.45 | 0.712 (inactive) | 0.877 (inactive) | 2.49 (inactive) | 3.57 | -0.334 (inactive) | 1.41 | 0.506 | 1.06 | 0.973 | -0.0199 | 2.38 | 1.41 | -1.59 (inactive) | 1.4 | 1.31 | 0.463 | 1.18 | -0.637 | 0.14
7 | CN1C(=O)C2C=CC(C(O)C3CC=CCC3)N(NC(=O)OC(C)(C)C)C2C1=O (stereo not given) | 1.14 | 0.0125 (inactive) | 0.826 (inactive) | 0.259 (inactive) | 3.54 | -1.16 (inactive) | -0.0379 | 0.532 | 0.95 | -0.0197 | 0.701 | 0.0347 | 0.16 | 1.61 (inactive) | 0.796 | 1.12 | 0.933 | 1.23 | 0.347 | 1.03
8 | COC(=O)[C@@]1(Cc2ccc(F)cc2)[C@@H]2[C@@H](CC(=O)[C@H]2CC(=O)C(=O)N(C)C)CN1C(=O)c1ccccc1 | 0.781 | 0.658 (inactive) | 2.12 (inactive) | 2.7 (inactive) | 2.43 | -0.874 (inactive) | 0.288 | 0.221 | 1.08 | 0.4 | 0.532 | 1.21 | 1.19 | -0.191 (inactive) | 0.849 | 1.09 | 0.251 | 1.32 | -0.598 | 0.793
9 | CCOC(=O)C[C@H]1[C@H](OC(=O)c2cc3ccccc3oc2=O)[C@@H](NC(=O)Cc2ccc(OC)cc2)c2cc(OCCCO)ccc2N1C(=O)c1ccccc1 | 0.242 | -0.0987 (inactive) | -0.507 (inactive) | 0.279 (inactive) | 1.08 | 0.201 (inactive) | -0.139 | 0.558 | 0.0769 | -0.0174 | 0.39 | -0.351 | -0.355 | -0.854 (inactive) | 0.458 | 0.0878 | 0.436 | 0.23 | 0.313 | 0.726
10 | COC(=O)[C@@]1(Cc2ccc(OC)cc2)[C@H]2c3cc(C(=O)N4CCCC4)n(Cc4ccsc4Br)c3C[C@H]2CN1C(=O)c1ccccc1 | -0.356 | -0.168 (inactive) | 0.0021 (inactive) | -0.887 (inactive) | 2.91 | -0.29 (inactive) | 0.498 | -0.0969 | 0.855 | 0.122 | 0.824 | 0.597 | 1.08 | 2.42 (inactive) | -0.125 | 0.386 | -0.248 | -0.246 | -0.752 | 0.741
